PMC5540273 (PLoS ONE, 2017)

How the values were obtained:
Settings in all cases: concentration: 1 μM,replicates: in singlicate; n = 1
[1] = test system: JAK1(JH2domain-pseudokinase)
[2] = test system: JAK2(JH1domain-catalytic)
[3] = test system: JAK3(JH1domain-catalytic)
[4] = test system: T1, JNK1
T1 construct: gene MAPK8

[5] = test system: T2, JNK2
T2 construct: gene MAPK9

[6] = test system: T3, JNK3
T3 construct: gene MAPK10

[7] = test system: KIT-autoinhibited
[8] = test system: KIT
[9] = test system: LATS1
[10] = test system: LATS2
[11] = test system: LCK
[12] = test system: LIMK1
[13] = test system: LIMK2
[14] = test system: T4, LKB1
T4 construct: gene STK11

[15] = test system: T5, LOK
T5 construct: gene STK10

[16] = test system: LRRK2
[17] = test system: LTK
[18] = test system: LYN
[19] = test system: T6, LZK
T6 construct: gene MAP3K13

[20] = test system: MAK
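Note: KINOMEscan kinase panel screen.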

| Compound | %Inh [1] [%] | %Inh [2] [%] | %Inh [3] [%] | %Inh [4] [%] | %Inh [5] [%] | %Inh [6] [%] | %Inh [7] [%] | %Inh [8] [%] | %Inh [9] [%] | %Inh [10] [%] | %Inh [11] [%] | %Inh [12] [%] | %Inh [13] [%] | %Inh [14] [%] | %Inh [15] [%] | %Inh [16] [%] | %Inh [17] [%] | %Inh [18] [%] | %Inh [19] [%] | %Inh [20] [%] |
| --- | --- | --- | --- | --- | --- | --- | --- | --- | --- | --- | --- | --- | --- | --- | --- | --- | --- | --- | --- | --- |
| CC(=O)Nc1nc2cnc(Nc3cc(NC(=O)c4cccc(CC(C)(C)C#N)c4)ccc3C)nc2s1 | 25 | 0 | 0 | 33 | 41 | 43 | 36 | 100 | 7 | 47 | 72 | 0 | 2 | 1 | 55 | 9 | 2 | 58 | 15 | 0 |
| CN(c1ccccc1CNc1nc(Nc2ccc3c(c2)CC(=O)N3)ncc1C(F)(F)F)S(C)(=O)=O | 66 | 98.6 | 99.2 | 64 | 66 | 63 | 0 | 38 | 65 | 76 | 78 | 0 | 0 | 0 | 57 | 20 | 81 | 26 | 0 | 16 |
| CC(C)S(=O)(=O)N1CCN(Cc2ccc3c(c2)nc(NC(=O)c2ccsc2)n3C[C@H](O)c2ccccc2)CC1 [GW635815] | 0 | 77 | 54 | 19 | 10 | 15 | 20 | 87 | 0 | 0 | 39 | 0 | 0 | 0 | 0 | 66 | 25 | 0 | 69 | 18 |
| O=C(Nc1cccc(C(F)(F)F)c1)c1cccc(Oc2ccc3nccn3n2)c1 | 10 | 30 | 8 | 21 | 0 | 10 | 44 | 99.9 | 0 | 0 | 63 | 0 | 8 | 0 | 24 | 0 | 45 | 37 | 20 | 0 |
| CS(=O)(=O)Nc1ccc(-c2ccnc3[nH]ccc23)cc1 [GSK993273] | 9 | 97.7 | 97.1 | 49 | 27 | 28 | 0 | 59 | 42 | 82 | 25 | 0 | 13 | 0 | 0 | 35 | 0 | 0 | 8 | 0 |
| O=C(Nc1ccc(Oc2ccc3nc(NC(=O)C4CC4)cn3n2)c(F)c1)c1cccn(-c2ccccc2)c1=O | 0 | 0 | 0 | 0 | 0 | 0 | 0 | 100 | 0 | 0 | 0 | 33 | 29 | 0 | 99.5 | 0 | 29 | 36 | 0 | 10 |
| Cc1n[nH]c2cc(Nc3ccnc(Nc4cccc(CN5CCOCC5)c4)n3)ccc12 [GW682569] | 98.8 | 99.4 | 79 | 96.2 | 58 | 85 | 28 | 97.7 | 0 | 0 | 71 | 9 | 5 | 17 | 0 | 0 | 1 | 25 | 31 | 20 |
| C[C@@H](Oc1cc(-n2cnc3cc(-c4cnn(C)c4)ccc32)sc1C(N)=O)c1ccccc1Cl [GSK580432] | 0 | 86 | 96.9 | 0 | 31 | 16 | 0 | 96.4 | 0 | 2 | 94.8 | 0 | 0 | 57 | 99.9 | 68 | 25 | 38 | 0 | 0 |
| COc1cc2nccc(Nc3ccc(Oc4ccccc4)cc3)c2cc1OC.Cl [GI261656] | 0 | 100 | 0 | 4 | 10 | 0 | 0 | 79 | 0 | 9 | 99.2 | 0 | 14 | 13 | 0 | 0 | 0 | 71 | 5 | 1 |
| Cl.Cl.NC[C@H](CC1CCCCC1)NC(=O)c1ccc(-c2ccnc3[nH]ccc23)s1 [GSK1581428] | 0 | 97.2 | 99.7 | 18 | 11 | 8 | 0 | 65 | 89 | 95.3 | 37 | 0 | 0 | 50 | 31 | 49 | 0 | 0 | 0 | 0 |
